Screening results (PubChem BioAssay)
Most compounds without a hit are left out; they make up all but 6.5% or so of the library.
VACV Venus inh: qHTS for Stage-Specific Inhibitors of Vaccinia Orthopoxvirus: Venus Reporter Primary qHTS. 330,000 compounds, 0.46% hits. AID 720580, 2013. Vaccinia virus Venus reporter expression, fluorescence. Potency, µM (top dose mostly 36.5 µM), actives largely listed as inhibitors; calls by dose curve; tested in A549 cells; also: nearly all actives have a fitted effect of over 30% in size
Lassa entry inh: qHTS for Inhibitors of binding or entry into cells for Lassa Virus; Lassa virus pseudotype entry inhibition, cell reporter; Potency, µM (doses to about 37.9 µM), usual class: inhibitors; 300,000 compounds, 1.2% hits; AID 540256, 2011; calls by dose curve; tested in HEK293 cells; also: nearly all actives have a fitted effect of over 50% in size
HCMV antiviral: qHTS Assay for inhibitors of the human cytomegalovirus (HCMV). HFF cells, HCMV-luciferase reporter, 72 h; hits give low values. activity change, negative = inhibition, % at 57.5 µM. 410,000 compounds, 4.5% hits. AID 1259415, 2018; in the data active = activity change below about -60%; inconclusive = no clear call, values can overlap the other calls; inactive = above about -39%
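After 16 h attachment at 37C, HFF cells received test compound and HCMV-luciferase (1 PFU/cell); reporter luminescence read 72 h later, data normalized against buffer-only and known inhibitor Salinomycin.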
FMDV inh: High Throughput Screening for Foot and Mouth Disease Virus Antivirals; FMDV antiviral cell-based qHTS; Potency, µM (doses to about 57.9 µM), hits mostly inhibitors; 410,000 compounds, 1.2% hits; calls by dose curve; tested in HEK293T cells; also: read-out not given here; nearly all actives have a fitted effect of over 45% in size
Vaccinia mCherry: qHTS for Stage-Specific Inhibitors of Vaccinia Orthopoxvirus: mCherry Reporter Primary qHTS. 310,000 compounds, 0.63% hits. Vaccinia virus mCherry reporter infection, fluorescence. AID 720579, 2013. Potency, µM (top dose mostly 36.5 µM), most hits filed as inhibitors; calls by dose curve; tested in A549 cells; also: nearly all actives have a fitted effect of over 35% in size
Marburg entry inh: qHTS for inhibitors of binding or entry into cells for Marburg Virus; Marburg virus pseudotyped entry inhibition, cell reporter; Potency, µM (titrated, usually from 37.8 µM), most hits filed as inhibitors; 300,000 compounds, 1.8% hits; AID 540276, 2011; calls by dose curve; tested in HEK293 cells
Hits are given with their value; i = inactive; ? = inconclusive; nt = no result given; ! = a repeat was not active.

SMILES | VACV Venus inh | Lassa entry inh | HCMV antiviral | FMDV inh | Vaccinia mCherry | Marburg entry inh
CCCCc1nc2ccccc2c(N)c1CCC (tested in a mixture with another compound) | i | ? | -68 | ? | ? | 18µM
COc1ccc(NC(=O)c2cc(S(=O)(=O)N3CCCCC3)ccc2OC)cc1 | nt | nt | -73 | i | nt | nt
Cc1nc2ccccc2n1CC(O)COc1ccc(C(=O)O)cc1 (configuration not stated) | i | i | i | i | i | i
O=C(NCCc1ccccc1)c1nn(-c2ccccc2F)nc1CO | i | i | i | i | i | i
COc1ccc(C(C[N+](=O)[O-])c2c(C)[nH]n(-c3ccccc3)c2=O)cc1 (configuration not stated) | i | i | -103 | i | i | i
Cc1c(/C=N/NC(=O)c2ccc(O)cc2)c2ccccn2c1C(=O)c1ccc(F)cc1 | ? | 11µM | i | ? | i | ?
C(#Cc1ccccc1)C[N+]1(CC#Cc2cccc3ccccc23)CCCC1 | nt | ? | -100 | ? | nt | i
CCCN1C(C(=O)c2ccccc2)=C(OC(=O)C(C)(C)C)c2ccccc2S1(=O)=O | ? | ? | -89 | i | ? | i
CCCn1c2c(c(O)c(C(=O)NC)c1=O)CCCC2 | i | i | i | i | nt | i
CC(C)CC[n+]1ccccc1/C=C/c1ccc(N(C)C)cc1 | i | ? | -102 | ? | i | ?
Cc1cccc(N(C(=O)c2nsc(Cl)c2Cl)C(C(=O)NC2CCCC2)c2ccc(O)cc2)c1C (configuration not stated) | i | 7.3µM | ? | i | i | ?
CCC(CC)C(=O)Nc1c(C(=O)N2CCN(c3ccccc3)CC2)oc2ccccc12 | i | ? | -79! | i | i | ?
COc1cccc(-c2cc3c(Nc4cccnc4)nccc3n2C)c1 | nt | nt | i | nt | nt | nt
COCC(=O)Nc1cc(C(=O)N2CCOc3ccccc3C2)cc2nc(-c3cccnc3)n(C)c12 | i | nt | nt | i | i | nt
CC1(C)C[C@@H](O)[C@]2(C)CC[C@]3(C)C(=CCC4[C@@]5(C)CC[C@H](O)[C@](C)(CO)C5CC[C@]43C)[C@@H]2C1 (some centres not stated) | i | nt | i | i | i | nt
O=C(Nc1ccc(F)cc1F)c1cncc(Br)c1 | i | i | ? | i | i | ?
Cn1c(SCC(=O)Nc2sccc2C(N)=O)nc2ccccc2c1=O | i | i | i | i | i | ?
Cn1c(=O)c(=O)n(C)c2cc(N3CCCC3)c(NS(=O)(=O)c3ccc(F)cc3)cc21 | i | i | i | i | i | ?
CCSc1nnc(-c2ccc(Cl)cc2)c2ccccc12 | nt | i | ? | i | nt | i
Cc1cc(C)cc(OCC(=O)N/N=C/c2ccc([N+](=O)[O-])o2)c1 | ? | ? | ? | i | ? | ?
Clc1ccc(-c2nnc(Sc3nc4ccccc4o3)c3ccccc23)cc1 | ? | ? | -82 | nt | 14µM | ?
C[C@H]1C[C@@H](C)O[C@@]2(C1)C(=O)N(Cc1ccccc1C(F)(F)F)c1ccccc12 | nt | nt | nt | nt | nt | i
O=C1COc2ccc(C(=O)/C=C/c3ccccc3)cc2N1 | i | ? | -84 | i | i | i
COc1ccc(Cn2c(C(=O)O)c(CNCc3ccc(SC)cc3)c3ccc(OC)cc32)cc1 | ? | ? | -91 | ? | i | nt
COc1ccc(N(C(=O)c2snc(C(N)=O)c2N)C(C(=O)NCc2ccccc2)c2ccc(O)cc2)cc1OC (configuration not stated) | i | nt | i | i | i | i
SMILES | VACV Venus inh | Lassa entry inh | HCMV antiviral | FMDV inh | Vaccinia mCherry | Marburg entry inh
COc1cc(CNc2nc(C)c(-c3ccn(C4Cc5ccccc5C4)n3)s2)cc2c1OCO2 | i | nt | nt | i | i | nt
COc1ccc(-c2nc(CSCC(=O)N3CCN(c4ccccc4)CC3)c(C)o2)cc1 | ? | i | -65 | 35µM | ? | i
CC(C)c1ccc(/C=N/NC(=O)c2cccc(S(=O)(=O)N3CCOCC3)c2)cc1 | i | i | i | i | i | i
Cc1cccc(C(=O)NC(NCc2ccco2)C(Cl)(Cl)Cl)c1 (configuration not stated) | i | i | i | i | nt | i
O=C(Nc1nc(-c2ccc(S(=O)(=O)N3CCCC3)cc2)cs1)c1cccs1 | ? | ? | -87 | ? | nt | ?
CC=C(C)[C@H](O)C[Si](C)(C)c1ccccc1 | nt | nt | nt | nt | nt | i
O=C(Nc1ccccc1)c1ccc(-c2ccc([N+](=O)[O-])cc2)o1 | i | i | -66 | i | i | i
O=C(COc1ccccc1)Nc1ncc2c(n1)CCCC2=O | i | i | -62 | i | nt | i
